Screening data (PubChem BioAssay)
RAD52 anneal inh: RAD52 DNA annealing inhibitors, primary screen, biochemical, FRET, single point, set 2. DNA repair protein RAD52 homolog (Homo sapiens), P43351. recombinant RAD52 DNA annealing, FRET fluorescence. inhibition, % at 18.7 µM. 0.46% of 360,000 active. AID 651710, 2012;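 active = every replicate showing at least 50% inhibition; inconclusive = mean inhibition at least 50% but not in every replicate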
Target sequence (P43351 whole entry, looked up): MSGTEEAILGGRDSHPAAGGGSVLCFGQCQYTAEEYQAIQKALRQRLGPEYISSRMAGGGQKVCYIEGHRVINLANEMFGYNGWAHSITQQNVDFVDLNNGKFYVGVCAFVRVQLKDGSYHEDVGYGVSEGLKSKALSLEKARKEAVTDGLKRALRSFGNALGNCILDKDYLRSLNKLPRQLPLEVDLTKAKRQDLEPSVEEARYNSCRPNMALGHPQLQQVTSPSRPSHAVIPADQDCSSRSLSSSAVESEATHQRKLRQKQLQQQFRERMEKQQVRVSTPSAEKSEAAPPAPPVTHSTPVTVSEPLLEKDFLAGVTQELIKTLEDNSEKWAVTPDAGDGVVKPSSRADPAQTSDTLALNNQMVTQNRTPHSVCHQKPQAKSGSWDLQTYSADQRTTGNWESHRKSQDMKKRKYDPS
ERAP1 inh: human ERAP1 aminopeptidase inhibitors, primary screen, biochemical, single point, plate reader. Endoplasmic reticulum aminopeptidase 1 (Homo sapiens), Q9NZ08. recombinant ERAP1, Leu-AMC fluorescence, 60 min. inhibition, % at 10.7 µM. 0.15% of 340,000 active;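 active = mean replicate inhibition of at least 30%, or all replicates individually reaching that 30% level; inactive = mean below 30% and not every replicate reaching it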;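 also: 0% = neutral control wells and 100% = L-leucinethiol positive control wells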
MLL AF4-AF9 inh: inhibitors of AF4 peptide binding to AF9, primary screen, biochemical, AlphaScreen, biotin-AF4 peptide, FLAG-AF9, single point; Protein AF-9 (Homo sapiens), P42568; inhibition, % at 10 µM; 0.47% of 350,000 active;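 active = every replicate reaching a set inhibition limit, whatever the replicate mean, cut at about 25% in these data; inconclusive = mean inhibition reaches that limit but some replicates miss it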;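 also: 0% = plate neutral control median and 100% = total signal loss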
DENV2 CPE: inhibitors of DENV2 cytopathic effect, primary screen, cell-based, plate reader, single concentration; CPE inhibition, % at 9.99 µM; 1.7% of 350,000 active; AID 651640, 2012; DENV2-infected cells, cytopathic effect rescue; in the data active = CPE inhibition above about 20%, passing the limit was not always enough; inconclusive = no clear call, values can overlap the other calls; tested in BHK-21 cells;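 also: 0% = median of neutral control wells and 100% = median of positive control wells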
FGF22 binding: binders of human FGF22 protein, primary screen, FGF22 synaptogenesis inhibitor project, biophysical, thermal shift, single point. Fibroblast growth factor 22 (Homo sapiens), Q9HCT0. recombinant FGF22 thermal shift, SYPRO orange fluorescence; percent of sucrose octasulfate shift, DMSO zero. activity (Tm shift, normalised), % at 9.99 µM. 1.5% of 340,000 active. AID 651658, 2012;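 active = mean Tm shift, scaled 0 neutral to 100 positive control, at about 1.3% or above, every replicate too, limit read from the data; inconclusive = no clear call, values can overlap the other calls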
Target sequence (Q9HCT0 whole entry, looked up): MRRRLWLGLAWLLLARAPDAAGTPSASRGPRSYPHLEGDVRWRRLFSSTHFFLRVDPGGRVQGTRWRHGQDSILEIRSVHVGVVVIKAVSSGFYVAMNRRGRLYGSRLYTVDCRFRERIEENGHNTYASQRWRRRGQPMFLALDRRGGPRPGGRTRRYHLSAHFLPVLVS
An asterisk follows results filed as active; u = inconclusive; x = no result given; + = active, no number. Compounds with a hit are over-represented: about 4% of the library has one in this group of screens.

SMILES	RAD52 anneal inh	ERAP1 inh	MLL AF4-AF9 inh	DENV2 CPE	FGF22 binding
Cc1ccc(C)c2[nH]c(=O)c(CN(Cc3ccco3)C(=S)NCC3CCCO3)cc12 (stereo not drawn)	-25	2	8	x	43*
Cn1cc(CC(=O)Nc2ccc(Nc3cccnc3)cc2)c2ccccc21	-26	0	x	54*	0
CO[C@@H]1CN(C)C(=O)c2ccc(NC(=O)C3CCOCC3)cc2OC[C@@H](C)N(C(=O)c2ccccc2)C[C@H]1C	-13	x	-2	4	0
Cc1ccccc1S(=O)(=O)NCC[C@H]1CC[C@@H](NC(=O)C2CC2)[C@H](CO)O1	4	1	-1	-6	0
CC1CN(CCOCCSc2ccccc2)CC(C)O1 (stereo not drawn)	-11	-2	-6	6	43*
C[C@@H]1CN([C@@H](C)CO)C(=O)Cc2cc(NS(C)(=O)=O)ccc2O[C@H]1CN(C)Cc1ccc(C(F)(F)F)cc1	11	-1	-1	20*	x
OC[C@@H]1Nc2ccc(C#Cc3cccc(F)c3)cc2[C@@H]2NCC[C@H]12	45	1	u	-3	x
O=C(C[C@@H]1CC[C@H]2[C@@H](COC[C@@H](O)CN2C(=O)c2ccncc2)O1)NCc1ccc(-c2ccccc2)cc1	-10	-4	4	+	x
CCCNC(=O)N(C)C[C@H]1Oc2ncc(-c3ccncc3)cc2C(=O)N([C@H](C)CO)C[C@@H]1C	-9	-2	-3	8	0
Cc1ccc2nc(NC(=O)c3ccc(N4C(=O)CCC4=O)cc3)sc2c1	-4	-3	-1	2	43*
O=C(CCc1nc2ccccc2c(=O)[nH]1)N1CCCc2ccccc21	-40	-1	1	53*	0
O=S(=O)(c1ccccc1F)N1CC[C@H]2[C@H](CO)Nc3ccc(-c4cccc(F)c4)cc3[C@H]21	-20	-1	0	29*	0
Cc1noc(C)c1NC(=O)Nc1ccc2c(c1)C(=O)N([C@H](C)CO)C[C@H](C)[C@H](CN(C)C(=O)Nc1ccccc1)OCCCC[C@H](C)O2	4	-2	-3	68*	0
COc1ccc2c3c(n(C)c2c1)[C@H](CO)N(CC1CCOCC1)CC31CCN(Cc2nccs2)CC1	-84	2	0	0	0
CN(C)c1cc[n+](CC(=O)Nc2ccc(OC(F)F)cc2)cc1	-5	107*	-3	1	0
C[C@H]1CN([C@@H](C)CO)C(=O)c2cccc(NS(=O)(=O)c3ccc(Cl)cc3)c2O[C@@H]1CN(C)Cc1ccccc1	8	1	-1	-9	0
C[C@H](NC(=O)N(C)C[C@@H]1OCc2ccccc2-c2c(n(C)c3ccccc23)C(=O)N([C@H](C)CO)C[C@@H]1C)c1ccccc1	18	x	-3	u	0
CCNC(=O)[C@@H]1[C@@H](CO)[C@@H]2Cn3c(ccc(C4=CCCC4)c3=O)[C@H]1N2C(=O)CC	-3	0	0	-8	0
CN1C(=O)c2cc(NC(=O)c3ccc4c(c3)OCO4)ccc2OC[C@@H]2O[C@@H](CC(=O)O)CC[C@H]21	1	0	-2	-2	-1
C#CCOCCOCCOCCNc1nc(N2CCN(C(=O)[C@H]([C@@H](C)CC)n3cc(CCCN=C(N)N)nn3)CC2)nc(N2CCN(C(=O)[C@H](Cc3ccc(O)cc3)n3cc(CCO)nn3)CC2)n1	8	-5	31*	9	0
CC(C)c1ccc(N(C(=O)c2snc(C(N)=O)c2N)C(C(=O)NCC2CCCO2)c2ccc(N(C)C)cc2)cc1 (stereo not drawn)	16	-5	11	32*	0
CC(NC(=S)NC1CCC(C(C)(C)C)CC1)c1ccccc1 (stereo not drawn)	5	-4	-1	23*	0
Cc1ccsc1/C=N/NC(=O)c1ccncc1	0	5	-1	1	43*
O=C(Nc1ccc(F)cc1)N[C@H]1CC[C@H](CCNS(=O)(=O)c2ccccc2F)O[C@H]1CO	5	0	-1	-3	0
COc1ccc(Cl)cc1NC(=S)N1CCN(C(=O)C2CCCO2)CC1 (stereo not drawn)	-7	5	-3	1	0
SMILES	RAD52 anneal inh	ERAP1 inh	MLL AF4-AF9 inh	DENV2 CPE	FGF22 binding
C[C@@H]1CCCCO[C@@H](CN(C)S(=O)(=O)c2ccccc2)[C@@H](C)CN([C@@H](C)CO)C(=O)c2cc(NS(=O)(=O)c3cccs3)ccc2O1	12	0	-3	-3	0
CC(C)c1csc(CN2CCN(Cc3ccccc3)C(CCO)C2)n1 (stereo not drawn)	-2	-4	0	1	0
NC(=O)c1nsc(C(=O)N(c2ccccc2)C(C(=O)NC2CCCC2)c2ccc3ncccc3c2)c1N (stereo not drawn)	-9	2	0	39*	0
CCc1ccccc1NCC(=O)Nc1ccccc1C(=O)OC	2	0	2	x	44*
COc1ccc2c3c(n(C)c2c1)[C@@H](CO)NCC31CCN(C(=O)c2ccc(F)cc2)CC1	6	1	2	4	0
CC(C)[C@H](NC(=O)CC1CCCC1)C(=O)N1CCC[C@H]1C(=O)NCCc1ccccc1Cl	-3	4	x	5	0
C[C@H]1CN([C@@H](C)CO)C(=O)c2cccc(NS(=O)(=O)c3ccc(F)cc3)c2O[C@H]1CN(C)Cc1ccc(C(=O)Nc2ccccc2N)cc1	6	2	-1	22*	0
C[C@H](CO)N1C[C@H](C)[C@@H](CN(C)C(=O)Nc2ccccc2)OCCCC[C@H](C)Oc2ccc(NS(C)(=O)=O)cc2C1=O	6	-3	-4	1	0
CNC(=O)C[C@@H]1CC[C@@H]2[C@H](COC[C@H](O)CN2Cc2ccncc2)O1	-13	2	-2	-2	0
CC(C)(C)c1ccc(C(=O)OCC(=O)N2CCC(c3ccccc3)=N2)cc1	-7	2	-11	2	30*
CN1C(=O)c2cc(NC(=O)C3CCOCC3)ccc2OC[C@@H]2O[C@H](CC(=O)NC3CCCC3)CC[C@@H]21	-19	0	0	1	0
C[C@@H]1CN([C@H](C)CO)C(=O)c2cc(C3=CCCCC3)cnc2O[C@H]1CN(C)C(=O)c1ccc2c(c1)OCO2	3	-2	1	54*	0
C[C@@H]1CN([C@@H](C)CO)C(=O)c2cc(NC(=O)Cc3ccccc3)ccc2O[C@@H](C)CCCCO[C@@H]1CN(C)CC1CCCCC1	-9	-2	-2	26*	x
C[C@@H]1CN([C@@H](C)CO)C(=O)c2cc(NC(=O)CCCN(C)C)ccc2O[C@@H]1CN(C)Cc1ccccc1	5	1	-4	30*	0
Cc1noc(C)c1NC(=O)N(C)C[C@@H]1OCCCC[C@@H](C)Oc2ccc(NC(=O)NC(C)C)cc2C(=O)N([C@@H](C)CO)C[C@H]1C	7	4	-2	-10	0
COc1ccc(NC(=O)Nc2ccc3c(c2)C(=O)N([C@H](C)CO)C[C@@H](C)[C@H](CN(C)Cc2ccc4c(c2)OCO4)OCCCC[C@@H](C)O3)cc1	2	2	27*	24*	-1
